ELG1 DNA repair = qHTS screen for small molecules that inhibit ELG1-dependent DNA repair in human embryonic kidney (HEK293T) cells expressing luciferase-tagged ELG1; HEK293T ELG1-luciferase reporter, luminescence, 16 h; DNA damage induced by 5-fluorouridine; Potency, µM (highest dose often 46.1 µM), without a hit: at the highest dose activity change, negative = inhibition, actives largely listed as inhibitors; actives 2.3% (n = 330,000); AID 504467, 2011; also: potency is read from the fitted curve at half-maximal effect; nearly all actives have a fitted effect of over 55% in size
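DMSO vehicle served as the neutral condition. Each well held 2,000 cells given 5-fluorouridine plus compound; after 16 hr at 37 °C/5% CO2, ONE-Glo was added and luciferase measured 30 min later.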
TDP1 inh = qHTS Assay for Inhibitors of Tyrosyl-DNA Phosphodiesterase (TDP1); Potency, µM (doses to about 130 µM), without a hit: top-dose activity change, negative = inhibition, usual class: inhibitors; Tyrosyl-DNA phosphodiesterase 1 (Homo sapiens), Q9NUW8; actives 0.28% (n = 350,000); recombinant TDP1, AlphaScreen DNA substrate cleavage; AID 485290, 2010; also: potency is read from the fitted curve at half-maximal effect; nearly all actives have a fitted effect of over 40% in size
Target sequence (Q9NUW8 whole entry, looked up): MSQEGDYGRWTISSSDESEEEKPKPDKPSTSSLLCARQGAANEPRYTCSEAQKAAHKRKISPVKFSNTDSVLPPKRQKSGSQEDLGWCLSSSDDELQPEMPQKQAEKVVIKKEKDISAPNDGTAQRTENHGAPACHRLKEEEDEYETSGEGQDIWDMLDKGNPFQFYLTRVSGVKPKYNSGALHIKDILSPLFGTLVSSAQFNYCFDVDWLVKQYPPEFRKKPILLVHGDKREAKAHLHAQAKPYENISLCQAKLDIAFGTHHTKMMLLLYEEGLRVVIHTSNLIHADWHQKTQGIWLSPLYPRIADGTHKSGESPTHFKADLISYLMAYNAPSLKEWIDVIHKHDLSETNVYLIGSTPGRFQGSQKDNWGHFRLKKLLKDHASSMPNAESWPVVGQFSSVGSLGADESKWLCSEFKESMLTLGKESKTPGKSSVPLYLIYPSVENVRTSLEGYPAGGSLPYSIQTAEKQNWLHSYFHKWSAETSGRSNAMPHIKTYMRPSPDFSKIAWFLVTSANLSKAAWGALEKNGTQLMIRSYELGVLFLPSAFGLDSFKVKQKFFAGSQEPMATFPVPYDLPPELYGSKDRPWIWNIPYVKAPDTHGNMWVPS
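E. coli-derived human Tdp1, 1 nM final. Cpd preinc 15 min RT; substrate 15 nM final, 5 min RT; AS bead mix 10 ug/ml final, 10 min RT. Signal loss = tyrosine-FITC cleavage. No-enzyme wells = max signal.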
IL-1B inflam inh = qHTS for Inhibitors of Inflammasome Signaling: IL-1-beta AlphaLISA Primary Screen; THP-1 LPS/ATP IL-1B secretion, AlphaLISA, 16 h; hits give low values; activity change, % at 57.5 µM; actives 4.7% (n = 360,000); AID 743279, 2014; in the data active = activity change below about -50%; inconclusive = mostly about -30% to -49%
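THP-1 cells pretreated 1 hr with compounds (up to 57.5 uM final), then stimulated with LPS (250 ng/mL final) plus ATP (1.25 mM final); secreted IL-1B measured by AlphaLISA after 16 hr, decreased signal indicating inhibition.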
Giardia killer = Small Molecules that selectively kill Giardia lamblia: qHTS; Giardia lamblia trophozoite viability; actives 0.15% (n = 340,000); AID 540267, 2011; activity change, % at 7.66 µM, hits read low; in the data active = activity change below about -80%; inconclusive = between about -30% and that limit;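 also: parasites exposed to compound for two days anaerobically before the ATP read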
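Trophozoite viability was measured as ATP-dependent luminescence, read 15-30 min after reagent addition. Before that, parasites at 100 cells/well were exposed to compounds for 48 h, anaerobically, at 37 deg C.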
DT40 TDP1 CPT = qHTS for Inhibitors of human tyrosyl-DNA phosphodiesterase 1 (TDP1): qHTS in cells in presence of CPT; chicken DT40 Tdp1-/-;hTDP1 cells + 20 nM CPT, ATP luminescence, 48 h; actives 12% (n = 420,000); Potency, µM (titrated, usually from 46.2 µM), for the others: top-dose activity change, negative = growth inhibition, usual class: inhibitors; also: potency is read from the fitted curve at half-maximal effect; nearly all actives have a fitted effect of over 55% in size
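Chicken DT40 Tdp1-/- cells complemented with human TDP1, 400 cells/well, exposed to compounds plus 20 nM camptothecin for at least 48 h at 37 C; viability read as ATP content by CellTiter-Glo luminescence.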
TDP1 cell noCPT = qHTS for Inhibitors of human tyrosyl-DNA phosphodiesterase 1 (TDP1): qHTS in cells in absence of CPT. DT40 Tdp1-/- hTDP1 cells, no CPT, ATP luminescence, 48 h. Potency, µM (top dose mostly 46.2 µM), without a hit: at the top dose activity change, negative = growth inhibition, hits mostly inhibitors. actives 15% (n = 420,000). AID 686978, 2013; also: potency is read from the fitted curve at half-maximal effect; nearly all actives have a fitted effect of over 55% in size
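Chicken DT40 Tdp1-/- cells stably complemented with human TDP1 were seeded at 400 cells/well with DMSO in place of 20 nM camptothecin. After compound pinning, cells grew at least 48 hr at 37 °C; viability read by CellTiter-Glo luminescence.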
* marks the source's active call; other numbers are inactive results; u = inconclusive; x = no result given; [ ] = another dose, or the depositor's remark. An excerpt weighted towards active compounds, which were near 19% of everything screened. Unless noted, calls follow the shape of the dose curve; as a rule, active = well fitted curve in the direction sought with a large enough effect; inconclusive = small, poorly fitted or top-dose-only effect, or another doubt; inactive = no such curve, though single readings can be large; an effect the other way counts as inactive or inconclusive. % is scaled to controls: 0 for no effect and ±100 for the full control effect.

SMILES	ELG1 DNA repair	TDP1 inh	IL-1B inflam inh	Giardia killer	DT40 TDP1 CPT	TDP1 cell noCPT
C[n+]1ccc(/C=C/c2cc[n+](C)c3ccccc23)c2ccccc21	x	x	x	x	0.1µM*	0.079µM*
CCOC(=O)COc1c(Cl)cc(/C=C2\N=C(C)OC2=O)cc1OC	x	x	5	29	u	u
CCC/C=C/c1ccc(CN2C(CC(C)C)C(=O)N(Cc3cn(CCC4OCCCO4)nn3)CCS2(=O)=O)cc1 (centres undefined)	x	x	u	x	u	23µM*
Cc1ccc(-c2cnc(C(O)c3ccc(Cl)cc3C)[nH]2)cc1 (centres undefined)	x	x	-18	x	23µM*	u
COc1ccc(N2CCN(Cc3nc4c(c(=O)[nH]c(=O)n4C)n3Cc3ccc(C)cc3)CC2)cc1	x	6%	x	x	-2%	u
O=C1c2ccccc2NC(c2ccccc2O)N1Cc1ccccc1 (centres undefined)	x	-1%	x	x	x	x
COc1cc(OC)c2ccc(=O)oc2c1C(CCN1CCCC1)c1ccc2c(c1)OCO2 (centres undefined)	7%	11%	-5	-9	u	18µM*
Cc1cc(Cl)ccc1N(CC(=O)NCc1ccc2c(c1)OCO2)S(C)(=O)=O	1%	0%	7	5	u	u
Cc1cccc(Nc2nnc(-c3ccc(C)c(S(=O)(=O)N4CCOCC4)c3)c3ccccc23)c1	x	-2%[12.3 µM]	x	x	16µM*	6.5µM*
CCN(CC)CCOc1ccc2nc(N(C)C)sc2c1	16%	-15%	21	-5	u	u
CN(C)C(CNC(=O)c1cccc(S(=O)(=O)N2CC3(C)CC2CC(C)(C)C3)c1)c1ccco1 (centres undefined)	u	7%	-6	-20	u	16µM*
COC(=O)N=Nc1c(O)[nH]c2ccc(Br)cc12	-19%	6%	19	-3	-9%	u
CCn1ccc2cc(S(=O)(=O)N3CCC(C(=O)NCc4ccc(OC)cc4)CC3)ccc21	x	3%	x	x	u	u
COc1ccc(NC(=O)C2Cc3c(-c4cccc(F)c4)ccnc3O2)cc1OC (centres undefined)	x	x	-15	x	7.3µM*	4.6µM*
O=C(CCl)NNC(=O)c1c(O)c2ccccc2[nH]c1=O	1%	3%	-102*	12	4.6µM*	5.2µM*
CC(C)c1onc(C(=O)Nc2cccnc2Cl)c1[N+](=O)[O-]	8%	3%	4	4	23µM*	u
CCCOC(=O)Nc1nnc(CCC)s1	u	3%	0	8	-3%	2%
COc1ccccc1NC(=O)COc1ccc(C(F)(F)F)cc1[N+](=O)[O-]	x	x	3	4	u	18µM*
Cc1ccc(C(=O)Nc2ccc(Oc3ccc(C(=O)O)c(C(=O)O)c3)cc2)cc1C	5%	u	12	16	23µM*	1%
O=C(Nc1cnn(Cc2ccc(F)cc2)c1)c1cnccn1	2%	7%	21	-1	-1%	16%
O=C(NC1CCCC1)c1ccc(CSc2nc3ccncc3n2Cc2cccc(F)c2)cc1	x	3%	x	x	u	16µM*
CCOC(=O)c1cccc(Nc2nc(C)cc(C)n2)c1	u	0%	44	-11	3%	-5%
Cc1cc(CNC(=O)[C@]2(C(F)(F)F)C[C@H](CCC3CCCCC3)CCCO2)nn1C	x	10%	x	-16	x	x
COc1ccc(Cn2c(C(C)C)nc3sc4ccccc4c(=O)c3c2=O)cc1	-8%	0%	u	10	u	12µM*
CCOC(=O)C1(CCOc2ccccc2)CCN(Cc2ccc(CO)o2)CC1	-16%	-6%	-17	14	8.2µM*	2.3µM*
SMILES	ELG1 DNA repair	TDP1 inh	IL-1B inflam inh	Giardia killer	DT40 TDP1 CPT	TDP1 cell noCPT
COc1ccc(-n2nc([N+](=O)[O-])c(=NCCc3ccc(C)cc3)n2O)cc1	u	8%	-27	-93*	u	u
O=C(CCCC[C@@H]1SC[C@H]2NC(=O)N[C@H]12)Nc1ccc(C(=O)O)cc1	x	29%	x	x	x	x
Cn1c(=O)c2c(ncn2CC(=O)OCC(=O)NNC(=O)c2ccc(Cl)cc2)n(C)c1=O	7%	2%	13	7	-6%	3%
CCN(C[C@H]1N[C@@](C)(C(=O)OC)[C@H]2C(=O)N(C)C(=O)[C@@H]12)S(=O)(=O)c1ccc(-c2ccccc2)cc1	-18%	2%	-17	57	u	u
O=S(=O)(NCC1CCN(c2ccc(S(=O)(=O)N3CCOCC3)cc2)CC1)c1ccc(F)cc1	u	3%	-5	-8	23µM*	21µM*
COc1cc(OC)c(OC)cc1CN1CCCC(n2cc(C(=O)N3CCCCC3)nn2)C1 (centres undefined)	x	x	x	x	19%[9.04 µM]	-9%
Cc1nc(CN2CCN(C(=O)CC3(c4ccccc4Cl)CC(=O)N(C)C3=O)CC2)cs1 (centres undefined)	x	x	x	x	10%	-10%
CCCc1cnc(NCCNCC(O)COc2ccc(Cl)c(Cl)c2)nc1 (centres undefined)	13%	1%	x	8	16µM*	16µM*
CCCc1c(-c2ccc(Cl)cc2)ncn1Cc1cccc(-c2ccccc2)c1	x	x	3	x	5.2µM*	3.3µM*
CCOc1cc2c(cc1OCC)CN(CC(=O)Nc1ccccc1C(=O)NC1CC1)CC2	-27%	2%	-26	-11	u	-14%
Cc1ccc(C)c(NC(=O)Cn2c(=O)n(Cc3ccc4c(c3)OCO4)c(=O)c3oc4ccccc4c32)c1	x	5%	x	x	2.9µM*	2.9µM*
Clc1ccc(NCc2cccnc2)c(Cl)c1	-3%	x	-59*	-9	-23%	u
CCOc1cc(CNCCO)cc(Br)c1OCc1cccs1	-27%	4%	-60*	18	15µM*	18µM*
Cc1cccc(C(=O)Nc2c(-c3ccc(F)cc3)nc3ccccn23)c1	x	6%	x	x	u	u
Cc1cc(-c2ccc(N3CCOCC3)cc2)nc2ccccc12	u	-3%	-13	0	21µM*	23µM*
O=C(O)c1cc(Cl)n[nH]c1=O	x	x	0	x	-8%	32%
CCOc1ccc(C(=O)C(C)OC(=O)Cn2c(C)csc2=O)cc1 (centres undefined)	23%	0%	-11	1	-3%	u
